Screening data (PubChem)
Hits are enriched below; roughly 4% of the tested compounds scored in any of these assays.
aDG glyco up – alpha-DG glycosylation activation; activation, % at 10 µM; Pro5-aDG cells, alpha-DG glycosylation AlphaScreen (IIH6); 0% Pro5, 100% B10-LARGE cell signal; 360,000 tested, 0.22% active;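 active means activation of at least 8% versus controls, or a plate z-score of at least 8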;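 further: Pro5 are CHO cells carrying HIG-tagged alpha-DG that lacks glycosylation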
ADAM17 inh – ADAM17 inhibition, QFRET primary screen; inhibition, % at 6.95 µM; 370,000 tested, 0.83% active; AID 720648; recombinant ADAM17, EDANS/DABCYL FRET peptide cleavage; P78536;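 active means inhibition above the mean of compounds lying between control limits plus 3 SD, set per campaign, cut at about 8.5% in these data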;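 further: 0% = DMSO-only wells as the low control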
Target sequence (P78536 215-824 limits assumed): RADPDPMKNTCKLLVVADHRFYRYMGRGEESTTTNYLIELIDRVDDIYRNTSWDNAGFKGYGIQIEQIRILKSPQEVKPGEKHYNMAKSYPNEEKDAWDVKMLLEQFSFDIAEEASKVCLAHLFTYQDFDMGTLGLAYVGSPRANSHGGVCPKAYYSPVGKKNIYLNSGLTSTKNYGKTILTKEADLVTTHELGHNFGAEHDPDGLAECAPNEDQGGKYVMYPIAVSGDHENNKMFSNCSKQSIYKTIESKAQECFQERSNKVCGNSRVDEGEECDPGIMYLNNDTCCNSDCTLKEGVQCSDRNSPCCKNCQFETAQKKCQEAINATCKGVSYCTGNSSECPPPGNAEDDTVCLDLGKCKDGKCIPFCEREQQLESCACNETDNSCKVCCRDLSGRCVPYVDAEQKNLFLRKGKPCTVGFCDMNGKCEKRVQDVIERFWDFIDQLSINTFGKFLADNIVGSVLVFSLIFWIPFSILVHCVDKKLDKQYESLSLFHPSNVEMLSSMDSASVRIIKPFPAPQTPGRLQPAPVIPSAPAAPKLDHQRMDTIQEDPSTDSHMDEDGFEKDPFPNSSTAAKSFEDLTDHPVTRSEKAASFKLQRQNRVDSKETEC
NR3A LBD binder – modulates the human NR3A ligand-binding domain; NR3A LBD differential scanning fluorimetry, Tm shift; 0% = protein alone, 100% = glycine-bound protein; Tm shift relative to glycine control, % at 25 µM; 340,000 tested, 2.5% active; AID 1259313;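 active means melting temperature shift of at least 10% of the positive control shift, at one fixed dose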
FAS TE block – FAS thioesterase (human) inhibition; P49327; recombinant FAS-TE, OMFH fluorogenic substrate, fluorescence endpoint; inhibition, % at 15 µM; 360,000 tested, 0.67% active; AID 602261;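 active means compounds whose normalised, plate-corrected inhibition of enzyme fluorescence in the single-dose primary screen is 50% or more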;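 further: 0% = DMSO with enzyme and 100% = substrate without enzyme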
ADAM10 inh – inhibitors of human ADAM10; O14672; recombinant ADAM10, EDANS/DABCYL FRET peptide cleavage, 3 h; inhibition, % at 7 µM; 370,000 tested, 0.62% active; AID 720582;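 active means inhibition above a per-campaign cutoff equal to the mean of compounds falling between control-based bounds plus 3 SD, cut at about 20% in these data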;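 further: 0% = DMSO wells while the 100% control is not disclosed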
FAS-TE inh conf – FAS thioesterase (human) inhibition, confirmation | 2,300 tested, 45% active | recombinant FAS-TE, OMFH fluorogenic substrate, fluorescence | AID 624325 | shares compounds with FAS TE block | inhibition, % at 15 µM;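 active means compounds inhibiting the enzyme by at least 50% at 15 µM in any one of the replicates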;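 further: 0% = enzyme with DMSO only and 100% = wells lacking enzyme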
Numbers without * were called inactive; i = inactive; x = no result shown.

SMILES	aDG glyco up	ADAM17 inh	NR3A LBD binder	FAS TE block	ADAM10 inh	FAS-TE inh conf
Cc1ccccc1NC(=O)CN(C)S(=O)(=O)c1ccc2c(c1)n(C)c(=O)c(=O)n2C	0.1	-7.8	1.8	-2.8	-36.7	x
CN1C(=O)C(C)(C)c2cc(S(=O)(=O)N3CCCC(C(=O)Nc4ccc(Cl)cc4)C3)ccc21 (configuration not stated)	0.2	3.9	-4.3	12.0	3.9	x
O=C(NC(Cc1c[nH]c2ccccc12)C(=O)O)c1cccs1 (configuration not stated)	-0.2	2.5	-5.5	-5.6	5.7	x
COC(=O)c1ccccc1NC(=S)N(Cc1ccc2c(c1)OCO2)Cc1cc2cccc(C)c2[nH]c1=O	-0.1	-2.2	-2.9	83.0*	0.6	7.7
FCCCOc1ccc(-c2ccnc(-c3ccccc3)n2)cc1	0.5	3.5	-31.8	53.9*	7.1	44.1
CN(C1CCCCC1)S(=O)(=O)c1ccc(SCC(=O)C(C)(C)C)nc1	0.4	-4.2	1.7	53.8*	-9.7	39.8
CN(C(=O)COC(=O)c1cc([N+](=O)[O-])ccc1Cl)c1ccccc1	0.0	6.2	-2.1	52.4*	-3.5	62.1*
CC(C)C(=O)Nc1cccc(NC(=S)NC(=O)c2ccccc2Cl)c1	0.5	2.5	3.1	1.5	-1.6	x
Cc1[nH][nH]c(=O)c1C(c1ccccc1[N+](=O)[O-])C(C#N)C#N (configuration not stated)	-0.1	-12.4	-0.5	-8.1	-23.9	x
Cn1c(SCC(=O)Nc2cccc(S(=O)(=O)N3CCOCC3)c2)nnc1-c1ccncc1	-0.4	-2.6	0.6	-3.4	-10.7	x
O=C(NCc1ccccc1)c1onc(CSc2ccccc2)c1C(=O)NCc1ccccc1	-0.1	4.9	-3.1	23.4	11.8	x
CN(CCOc1ccccc1)CC(=O)Nc1ccc([N+](=O)[O-])cc1Cl	0.0	3.1	-4.6	59.7*	9.5	38.9*
Cc1ccc(NC(=O)COc2cccc3ccc(C)nc23)c(Br)c1	0.2	0.7	1.9	3.9	6.6	x
CC(C)(C)OC(=O)NCCc1onc(-c2cccc([N+](=O)[O-])c2)c1C(=O)O	-0.1	-0.1	x	81.1*	5.8	87.0*
O=C(CSc1ccc([N+](=O)[O-])cn1)Nc1ccc2c(c1)OCCO2	0.2	3.2	2.0	84.7*	10.9	88.2*
Cc1ccc2nc3n(c(=O)c2c1)-c1cc2ccccc2cc1C(=O)NC3Cc1ccccc1 (configuration not stated)	-0.1	3.0	x	90.9*	9.6	2.0
CCOC(=O)C1=C(C(=O)OCC)C2N(Cc3ccc(C(F)(F)F)cc3)c3ccccc3[C@@]23C[C@@H](C(=O)OC)N(S(=O)(=O)c2ccccc2C)C3=N1 (some centres not stated)	x	8.0	x	x	3.4	x
Cc1ccc(C(NC(=O)/C=C\c2ccc3c(c2)OCO3)C(=O)Nc2ccc3c(c2)OCO3)cc1 (configuration not stated)	-0.1	-3.7	-5.4	55.3*	-1.9	21.9
O=C(NCCCCc1ccccc1)c1cccc([N+](=O)[O-])c1	0.7	-2.1	-11.2	54.5*	-7.1	65.4*
Cc1ccc(N2C(=O)N3[C@H](c4ccc(Cl)cc4)[C@@H]4C(=O)N(C5CCCCC5)C(=O)[C@@H]4[C@]3(Cc3ccccc3)C2=O)cc1	0.4	-4.6	4.0	93.0*	7.8	37.5
O=C(N/C(=C/C=C/c1ccccc1)C(=O)N1CCCCC1)c1ccc([N+](=O)[O-])cc1	-0.4	2.9	-1.7	91.8*	0.7	93.5*
O=C(NCc1ccc(F)cc1)C(C(=O)NCc1ccc(F)cc1)c1ncc(C(F)(F)F)cc1Cl	0.1	5.7	-1.0	58.1*	0.5	62.2*
c1cnc(-c2noc(CN3CCN(C4C5CC6CC(C5)CC4C6)CC3)n2)cn1 (configuration not stated)	-0.5	-1.3	-0.8	-9.3	2.6	x
O=[N+]([O-])c1ccc(/C=N/Nc2nc(N3CCOCC3)nc(N3CCOCC3)n2)cc1	0.0	x	x	50.5*	x	22.7
O=C(NNc1c(Cl)cc(Cl)cc1Cl)c1cccc([N+](=O)[O-])c1	1.1	-1.2	-18.4	55.2*	-0.1	58.0*
SMILES	aDG glyco up	ADAM17 inh	NR3A LBD binder	FAS TE block	ADAM10 inh	FAS-TE inh conf
O=C1OCCN1C(=O)[C@H]1[C@H](c2ccc(F)cc2)C(c2cccc(Cl)c2)=NN1c1ccc(Br)cc1	1.1	i	25.2*	72.8*	i	21.0
CS(=O)(=O)c1ncc(Cl)c(C(=O)Nc2ccc3ccccc3c2)n1	-0.7	3.8	-20.8	57.1*	9.9	33.4
COc1ccc(S(=O)(=O)Nc2ccccc2-c2nnn(CC(=O)Nc3ccccc3OC)n2)cc1	1.5	4.2	-3.1	14.4	0.5	x
O=C1OCCN1C(=O)[C@H]1[C@H](c2ccc(Cl)cc2)C(c2ccccc2)=NN1c1ccc(Br)cc1	0.4	-242.6	15.4*	81.1*	i	38.7
O=C(/C=C/c1ccc(Cl)cc1Cl)N1CCN(c2ccc([N+](=O)[O-])c(N3CCOCC3)c2)CC1	0.9	1.3	-5.4	64.8*	-0.1	16.5
NCC12CC3CC(C1)CC(c1ccc(Br)cc1)(C3)C2	-0.2	-1.5	1.8	-29.3	-2.8	x
CC(C)OCCCN(C)C1CCN(S(=O)(=O)c2csc(C(N)=O)c2)CC1	-0.2	3.3	0.4	-6.8	-0.5	x
CCOc1ccc(S(=O)(=O)Nc2nc3ccccc3nc2N2CCN(C)CC2)cc1	0.5	-48.2	-1.5	-3.0	-117.5	x
O=C(NC(=S)Nc1cccc(C(F)(F)F)c1)c1ccc2nonc2c1	0.0	2.9	8.9	50.8*	8.3	20.4
COc1ccc(CNC(=O)C[C@@H]2C[C@H]3c4cc(NC(=O)C5CCC5)ccc4O[C@H]3[C@@H](CO)O2)cc1	0.1	-4.9	x	-6.1	-10.6	x
Cc1ccc(S(=O)(=O)C2(C(=O)Nc3ccc(Br)cc3)CC2)cc1	-0.3	1.3	-1.5	18.0	9.6	x
CC(C)N1CCc2c(sc(NC(=O)c3ccc([N+](=O)[O-])o3)c2C(N)=O)C1	-0.7	4.4	x	59.5*	5.3	71.5*
CC(NC(=O)COC(=O)c1cc([N+](=O)[O-])ccc1N1CCOCC1)c1ccc(F)cc1 (configuration not stated)	-0.2	1.3	-4.1	82.1*	3.3	83.9*
COc1ccccc1[C@@H]1C(c2ccccc2)=NN(c2ccc(Br)cc2)[C@H]1C(=O)N1CCOC1=O	-0.2	-140.4	-7.9	73.6*	i	13.2
Cc1nn(C(C)(C)C)c(OC(=O)C2CCCC2)c1S(=O)(=O)c1ccccc1	-0.5	6.3	4.1	24.2	5.0	x
O=C(c1ccc2c(=O)n(C3CCCC3)c(=S)[nH]c2c1)N1CCN(C2CCCCC2)CC1	0.1	1.1	-4.4	0.9	1.8	x
Cc1cccc(C)c1NC1=C(Cl)C(=O)OC1OC(=O)c1ccccc1 (configuration not stated)	-0.2	-1.5	-10.5	64.3*	10.6	28.5*
